Measured values taken from PubChem BioAssay.
Activity calls are given as the source filed them.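 Rule for the calls: active = mean inhibition over 43.08%, the solvent-only control mean plus 3 SD; inactive = the rest.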

Target: Nuclear receptor coactivator 3 (Homo sapiens) (UniProt Q9Y6Q9)
Experiment: SRC3 coactivator transcriptional activity inhibitors, confirmation, cell-based, luminescence, quadruplicate (AID 588792);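 note: 0% = DMSO treated cells and 100% = gossypol at 36 µM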
Conditions: HEK293 GAL4-SRC3 luciferase reporter, at 3.6 µM, active compounds read high

Chain of Nuclear receptor coactivator 3 (Homo sapiens) (Q9Y6Q9 whole entry, looked up): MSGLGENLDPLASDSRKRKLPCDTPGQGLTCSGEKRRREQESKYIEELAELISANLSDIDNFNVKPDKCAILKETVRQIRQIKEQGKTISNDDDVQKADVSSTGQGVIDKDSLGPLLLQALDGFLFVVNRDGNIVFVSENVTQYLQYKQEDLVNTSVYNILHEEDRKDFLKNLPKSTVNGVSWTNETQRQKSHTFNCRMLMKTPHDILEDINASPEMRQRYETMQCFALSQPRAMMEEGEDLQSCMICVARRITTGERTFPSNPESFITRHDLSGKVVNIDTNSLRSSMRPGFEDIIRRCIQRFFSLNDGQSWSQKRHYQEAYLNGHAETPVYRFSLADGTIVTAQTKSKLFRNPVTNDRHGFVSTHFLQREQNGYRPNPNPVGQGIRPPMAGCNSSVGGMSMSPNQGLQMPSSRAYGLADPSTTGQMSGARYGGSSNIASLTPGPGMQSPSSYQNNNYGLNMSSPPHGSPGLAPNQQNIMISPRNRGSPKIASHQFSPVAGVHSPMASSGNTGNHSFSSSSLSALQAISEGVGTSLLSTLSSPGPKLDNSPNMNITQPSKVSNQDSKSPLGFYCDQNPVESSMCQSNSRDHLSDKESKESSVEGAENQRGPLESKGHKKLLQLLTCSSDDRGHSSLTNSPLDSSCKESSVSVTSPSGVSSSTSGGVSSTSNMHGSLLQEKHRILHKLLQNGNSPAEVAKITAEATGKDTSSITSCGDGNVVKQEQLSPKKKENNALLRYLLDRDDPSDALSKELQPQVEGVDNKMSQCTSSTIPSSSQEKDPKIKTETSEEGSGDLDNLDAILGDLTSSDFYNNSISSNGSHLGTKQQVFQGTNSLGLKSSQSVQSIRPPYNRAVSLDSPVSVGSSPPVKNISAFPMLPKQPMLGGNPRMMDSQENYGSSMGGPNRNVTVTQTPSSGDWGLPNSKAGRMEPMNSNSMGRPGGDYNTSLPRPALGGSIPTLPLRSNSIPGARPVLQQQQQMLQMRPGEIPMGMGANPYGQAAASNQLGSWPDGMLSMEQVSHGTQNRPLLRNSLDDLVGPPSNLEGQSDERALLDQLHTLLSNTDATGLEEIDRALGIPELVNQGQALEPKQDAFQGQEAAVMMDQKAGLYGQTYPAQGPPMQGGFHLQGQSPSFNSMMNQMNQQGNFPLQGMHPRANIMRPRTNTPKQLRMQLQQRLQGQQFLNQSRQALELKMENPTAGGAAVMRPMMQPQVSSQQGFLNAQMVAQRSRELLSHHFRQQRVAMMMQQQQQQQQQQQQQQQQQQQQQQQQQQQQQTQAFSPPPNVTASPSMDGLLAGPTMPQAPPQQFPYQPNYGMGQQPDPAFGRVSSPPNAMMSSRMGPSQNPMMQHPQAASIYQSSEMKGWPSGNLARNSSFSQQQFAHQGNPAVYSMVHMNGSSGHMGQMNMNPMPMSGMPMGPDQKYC

SMILES | inhibition
CCN(CC)c1ccc(/C=N/NC(=O)c2ccc3nc[nH]c3c2)c(O)c1 | 51.3% (active)
COCCN(CCOC)S(=O)(=O)c1ccc(C(=O)Nc2nc3c(s2)CCc2ccccc2-3)cc1 | 0.71% (inactive)
Cc1cccc(OC(=O)NCCOC(=O)N(O)c2ccc(Cl)cc2)c1 | 4.94% (inactive)
CCCCN(CCCC)C(=O)CSc1nnc(-c2cc(OC)c(OC)c(OC)c2)o1 | -1.92% (inactive)
CC(=O)c1c(C)[nH]c(C(=O)CSc2nc3ccccc3n2C)c1C | 2.74% (inactive)
CCOC(=O)c1c(-c2ccccc2)oc2ccc(O)c(CN3CCOCC3)c12 | -5.57% (inactive)
O=C(N/N=C\c1c(O)ccc2ccccc12)c1ccc(Cn2cccn2)o1 | 49.1% (active)
Cc1nnsc1-c1onc(C)c1C(=O)Nc1cc(Cl)cc(Cl)c1 | 15.8% (inactive)
COc1cccc(-c2csc3ncnc(Sc4nnnn4C)c23)c1 | 5.54% (inactive)
COc1ccccc1N1CCN(C(=O)C2CCCN(S(=O)(=O)c3ccc4c(c3)CCCN4C(C)=O)C2)CC1 (stereo not given) | -12.2% (inactive)
Cc1cc(C)nc(/N=C(\N)Nc2ccccc2-c2ccccc2)n1 | -12% (inactive)
C=CC[C@@H](CC(=O)NCCO)C(=O)NC[C@H](OC(=O)[C@@H](CC=C)Cc1ccc(F)cc1)c1ccccc1 | 16.2% (inactive)
c1csc(Cc2nn3c(-c4ccncc4)nnc3s2)c1 | 29.8% (inactive)
COc1ccc(-n2c(C)cc(C(=O)COc3ccc(C)nc3[N+](=O)[O-])c2C)cc1 | 14.4% (inactive)
COc1ccc(C(=O)Nc2ccc(N3CCN(C(=O)c4ccccc4C)CC3)cc2)cc1 | 28.4% (inactive)
